Results reported in the antibiotic and cytotoxicity screens of Wong et al. (2023).
In all, about 39,000 compounds went through this assay and about 3,300 (8.5%) were called active. The full list was thinned out, with actives kept by preference.

System: HepG2
Assay: cytotoxicity call (relative viability < 0.9)
Conditions: 10 µM

| Structure (SMILES) | cytotoxicity call |
| --- | --- |
| COc1ccc(NC(=O)Nc2ccc3c(c2)C(=O)N([C@@H](C)CO)C[C@@H](C)[C@H](CN(C)Cc2ccc(C(F)(F)F)cc2)O3)cc1 | inactive |
| C[C@@H]1CN([C@H](C)CO)C(=O)c2cc(NC(=O)Nc3ccccc3)ccc2O[C@@H]1CN(C)C(=O)Nc1ccc(C(F)(F)F)cc1 | inactive |
| COc1cccc(S(=O)(=O)Nc2ccc3c(c2)[C@H]2C[C@H](CC(=O)NCc4ccccc4F)O[C@@H](CO)[C@H]2O3)c1 | inactive |
| CC(=O)Nc1ncc([N+](=O)[O-])s1 | inactive |
| Cc1ccc2nc(SCc3ccc4ccccc4c3)[nH]c2c1 | active |
| C[C@@H]1CCCCO[C@@H](CN(C)C(=O)Nc2ccc3c(c2)OCO3)[C@H](C)CN([C@H](C)CO)C(=O)c2cc(NS(=O)(=O)c3ccc(Cl)cc3)ccc2O1 | inactive |
| Cc1ccc(S(=O)(=O)Nc2ccc3c(c2)CC(=O)N([C@H](C)CO)C[C@H](C)[C@@H](CN(C)Cc2ccc(C(F)(F)F)cc2)O3)cc1 | inactive |
| O=C(CCCCCCC(=O)Nc1ccc([C@H]2C[C@@H](CSc3nc(-c4ccccc4)c(-c4ccccc4)o3)O[C@H](c3ccccc3)O2)cc1)NO | inactive |
| CC(C)NC(=O)Cn1ccc([N+](=O)[O-])n1 | inactive |
| COc1ccc(NC(=O)Nc2ccc3c(c2)C(=O)N([C@H](C)CO)C[C@H](C)[C@@H](CN(C)Cc2ccccc2)OCCCC[C@H](C)O3)cc1 | inactive |
| C[C@H](CO)N1C[C@H](C)[C@@H](CN(C)S(C)(=O)=O)Oc2ccc(NC(=O)Cn3cnnn3)cc2CC1=O | inactive |
| Cc1ccc(S(=O)(=O)Nc2ccc3c(c2)C(=O)N([C@H](C)CO)C[C@@H](C)[C@H](CN(C)C(=O)Nc2ccccc2)OCCCC[C@@H](C)O3)cc1 | inactive |
| C[C@@H]1CN([C@@H](C)CO)C(=O)c2cc(NC(=O)c3ccccc3)ccc2O[C@@H](C)CCCCO[C@@H]1CN(C)C(=O)Nc1ccc(C(F)(F)F)cc1 | active |
| Nc1cc(=O)nc(N)[nH]1 | inactive |
| COc1ccc(NC(=O)N(C)C[C@@H]2Oc3ncc(C#CC(C)C)cc3C(=O)N([C@@H](C)CO)C[C@@H]2C)cc1 | inactive |
| C[C@@H]1CN([C@@H](C)CO)C(=O)Cc2cc(NC(=O)Cn3cnnn3)ccc2O[C@@H]1CN(C)C(=O)Nc1ccc2c(c1)OCO2 | inactive |
| O=C(O[C@@H]1O[C@@H]2COC(=O)c3cc(O)c(O)c(O)c3-c3c(cc(O)c(O)c3O)C(=O)O[C@H]2[C@H](OC(=O)c2cc(O)c(O)c(O)c2)[C@H]1OC(=O)c1cc(O)c(O)c(O)c1)c1cc(O)c(O)c(O)c1 | active |
| C[C@@H]1CN([C@H](C)CO)C(=O)c2cccc(NC(=O)c3ccc(-c4nccs4)cc3)c2O[C@@H]1CN(C)CC1CCCCC1 | inactive |
| C[C@H]1CN([C@@H](C)CO)C(=O)c2cccc(NC(=O)Nc3ccccc3)c2O[C@@H]1CN(C)Cc1ccc(C(F)(F)F)cc1 | inactive |
| C[C@H]1CCCCO[C@H](CN(C)Cc2ccc(Cl)c(Cl)c2)[C@@H](C)CN([C@@H](C)CO)C(=O)c2cc(NC(=O)NC3CCCCC3)ccc2O1 | inactive |
| C[C@H]1CN([C@@H](C)CO)C(=O)c2cc(C#CCc3ccccc3)cnc2O[C@@H]1CN(C)C(=O)C1CCOCC1 | inactive |
| C[C@H](CO)N1C[C@H](C)[C@@H](CN(C)C(=O)Nc2ccc(-c3ccccc3)cc2)OCc2ccccc2-c2c(n(C)c3ccccc23)C1=O | inactive |
| C[C@@H]1CN([C@H](C)CO)C(=O)c2cccc(NC(=O)c3cnccn3)c2O[C@@H]1CN(C)S(=O)(=O)c1ccccc1 | inactive |
| C[C@H](CO)N1C[C@H](C)[C@@H](CN(C)C(=O)Nc2ccccc2)Oc2ccc(NC(=O)Nc3cccc4ccccc34)cc2C1=O | inactive |
| C[C@H]1CN([C@@H](C)CO)S(=O)(=O)c2ccc(C#Cc3ccccc3F)cc2O[C@H]1CN(C)C(=O)Cc1ccncc1 | inactive |

| Structure (SMILES) | cytotoxicity call |
| --- | --- |
| CC1CCC2(OC1)OC1CC3C4CCC5CC(O)CCC5(C)C4CC(=O)C3(C)C1C2C (centres undefined) | inactive |
| CCC(C)C1OC2(CCC1C)CC1CC(CC=C(C)C(OC3CC(OC)C(OC4CC(OC)C(O)C(C)O4)C(C)O3)C(C)C=CC=C3COC4C(O)C(C)=CC(C(=O)O1)C34O)O2 (centres undefined) | active |
| CC(=O)N(C)C[C@H]1Oc2ncc(C#C[C@H](C)O)cc2C(=O)N([C@@H](C)CO)C[C@H]1C | inactive |
| C[C@H]1CN([C@@H](C)CO)C(=O)Cc2cc(NC(=O)Cc3ccccc3)ccc2O[C@H]1CN(C)Cc1ccc(Cl)c(Cl)c1 | active |
| Cc1cc(C)nc(NS(=O)(=O)c2ccc(NC(=O)c3cccn(OCc4ccc(F)cc4)c3=O)cc2)n1 | inactive |
| C[C@H]1CN([C@@H](C)CO)C(=O)c2cc(NC(=O)c3ccncc3)ccc2O[C@H]1CN(C)S(=O)(=O)c1ccccc1 | inactive |
| C[C@H](CO)N1C[C@H](C)[C@@H](CN(C)Cc2ccc(Cl)c(Cl)c2)Oc2ccc(NC(=O)NC3CCCCC3)cc2CC1=O | inactive |
| C[C@H](CO)N1C[C@H](C)[C@@H](CN(C)C(=O)Nc2ccccc2)OCCCC[C@H](C)Oc2ccc(NC(=O)C3CCCCC3)cc2C1=O | inactive |
| COc1ccc(NC(=O)Nc2ccc3c(c2)[C@@H]2C[C@@H](CC(=O)NCc4ccccn4)O[C@H](CO)[C@@H]2O3)cc1 | inactive |
| COc1cc(N2CCC(N3CCN(C)CC3)CC2)ccc1Nc1ncc(Cl)c(Nc2ccccc2S(=O)(=O)C(C)C)n1 | active |
| C[C@@H]1CCCCO[C@H](CN(C)C(=O)Nc2ccc(F)cc2)[C@H](C)CN([C@@H](C)CO)C(=O)c2cc(NC(=O)c3ccccc3)ccc2O1 | inactive |
| O=C(NCc1nc2ccccc2[nH]1)C1=C[C@@H](c2ccc(Br)cc2)C[C@@H](OCc2ccc(CO)cc2)O1 | active |
| O=C(CNCCO)Nc1ccc(F)c(Cl)c1 | inactive |
| C[C@H]1CN([C@@H](C)CO)C(=O)c2cccc(NC(=O)c3ccncc3)c2O[C@@H]1CN(C)S(=O)(=O)c1cn(C)cn1 | inactive |
| C[C@H](CO)N1C[C@H](C)[C@@H](CN(C)S(=O)(=O)c2ccccc2)Oc2ncc(-c3cccc(C(=O)N(C)C)c3)cc2C1=O | inactive |
| C[C@@H]1CN([C@@H](C)CO)C(=O)c2cc(NC(=O)Nc3ccc(C(F)(F)F)cc3)ccc2O[C@H]1CN(C)S(=O)(=O)c1ccc(Cl)cc1 | active |
| O=C(O)CCc1nc2ccccc2[nH]1 | inactive |
| C[C@H]1CCCCO[C@@H](CN(C)C(=O)Nc2cccc3ccccc23)[C@@H](C)CN([C@@H](C)CO)C(=O)c2cc(NC(=O)Cc3ccccc3)ccc2O1 | active |
| NC[C@@H]1CC(=O)N(Cc2ccccc2)C1 | inactive |
| CC(C)NC(=O)N(C)C[C@H]1Oc2ccc(NC(=O)C3CCCCC3)cc2CC(=O)N([C@H](C)CO)C[C@@H]1C | active |
| Cc1cccc(NC(=O)C(C)C)c1 | inactive |
| CCCNC(=O)N[C@@H]1CC[C@@H](CC(=O)N2CCN(C)CC2)O[C@@H]1CO | inactive |
| COc1ccc(CN(C)C[C@H]2OCCCC[C@H](C)Oc3ccc(NS(=O)(=O)c4ccccc4)cc3C(=O)N([C@H](C)CO)C[C@H]2C)cc1 | inactive |
| C[C@H](CO)N1C[C@H](C)[C@H](CN(C)Cc2ccc(-c3ccccc3)cc2)Oc2ccc(NC(=O)Nc3cccc4ccccc34)cc2CC1=O | inactive |
| Cc1ccnc([C@@H](N)C2CC2)c1 | inactive |

| Structure (SMILES) | cytotoxicity call |
| --- | --- |
| C[C@@H]1CN([C@H](C)CO)C(=O)c2cc(NC(=O)Nc3ccc(C(F)(F)F)cc3)ccc2O[C@@H](C)CCCCO[C@H]1CN(C)Cc1ccc(Cl)c(Cl)c1 | inactive |
| C[C@H]1CCCCO[C@@H](CN(C)CC2CCCCC2)[C@@H](C)CN([C@@H](C)CO)C(=O)c2cc(NC(=O)CCCN(C)C)ccc2O1 | active |
| O=C(Nc1ccc(C(F)(F)F)cc1)Nc1ccc2c(c1)[C@H]1C[C@H](CC(=O)N3CCc4ccccc4C3)O[C@@H](CO)[C@H]1O2 | inactive |
| C[C@H]1CN([C@@H](C)CO)C(=O)c2cc(NS(C)(=O)=O)ccc2O[C@H]1CN(C)C(=O)Nc1ccc(F)cc1 | inactive |
| Cc1ccc(S(=O)(=O)N(C)C[C@H]2OCCCC[C@@H](C)Oc3ccc(NC(=O)Nc4ccc(F)cc4)cc3C(=O)N([C@H](C)CO)C[C@H]2C)cc1 | inactive |
| C[C@H]1CN([C@@H](C)CO)S(=O)(=O)c2ccc(C3=CCCC3)cc2O[C@@H]1CN(C)C(=O)Cc1ccncc1 | inactive |
| C[C@H]1CCCCO[C@H](CN(C)C(=O)c2ccccc2)[C@@H](C)CN([C@@H](C)CO)C(=O)c2cc(NC(=O)NC3CCCCC3)ccc2O1 | inactive |
| C[C@@H]1CCCCO[C@@H](CN(C)CC2CCCCC2)[C@@H](C)CN([C@@H](C)CO)C(=O)c2cc(NC(=O)Nc3cccc4ccccc34)ccc2O1 | active |
| C[C@@H]1CN([C@@H](C)CO)C(=O)Cc2cc(NC(=O)Nc3ccccc3)ccc2O[C@H]1CN(C)C(=O)Nc1ccc(C(F)(F)F)cc1 | inactive |
| C[C@H]1CN([C@@H](C)CO)C(=O)c2cc(NC(=O)Nc3ccc4c(c3)OCO4)ccc2O[C@@H]1CN(C)Cc1ccc(C(F)(F)F)cc1 | inactive |
| CCOC(=O)C1CCN(C)CC1 | inactive |
| COc1ccc(OCc2c(-c3ccccc3)nnn2CC(=O)NS(=O)(=O)c2cccc(C#N)c2)cc1 | inactive |
| COc1ccccc1CNC(=O)C[C@@H]1C[C@H]2c3cc(NC(=O)Nc4ccc(C(F)(F)F)cc4)ccc3O[C@H]2[C@@H](CO)O1 | active |
| Cc1cc(C(=O)Nc2cccc3c2O[C@H](CN(C)C(=O)Nc2c(C)noc2C)[C@H](C)CN([C@H](C)CO)C3=O)n(C)n1 | inactive |
| COc1ccc(NC(=O)Nc2ccc3c(c2)C(=O)N([C@@H](C)CO)C[C@H](C)[C@H](CN(C)S(=O)(=O)c2cccs2)OCCCC[C@H](C)O3)cc1 | inactive |
| O=C(NN1CCCCC1)c1nn(-c2ccc(Cl)cc2Cl)c(-c2ccc(C#Cc3ccc(C(F)(F)F)cc3)s2)c1CNS(=O)(=O)N1CCCC1 | inactive |
| O=C(N[C@@H](c1ccc(-c2ccccc2)cc1)c1cnccn1)C1CCN(Cc2cccc(C(F)(F)F)c2)CC1 | inactive |
| CC1(C)CCC2(C(=O)O)CCC3(C)C(=CCC4C5(C)CCC(O)C(C)(CO)C5CCC43C)C2C1 (centres undefined) | inactive |
| COc1ccc(S(=O)(=O)N(C)C[C@H]2OCCCC[C@@H](C)Oc3ccc(NC(=O)Nc4ccc(C(F)(F)F)cc4)cc3C(=O)N([C@@H](C)CO)C[C@H]2C)cc1 | active |
| COc1ccc(S(=O)(=O)N(C)C[C@H]2Oc3ccc(NS(=O)(=O)c4ccccc4)cc3C(=O)N([C@@H](C)CO)C[C@H]2C)cc1 | inactive |
| C[C@H]1CCCCO[C@@H](CN(C)Cc2ccc3c(c2)OCO3)[C@@H](C)CN([C@@H](C)CO)C(=O)c2cc(NC(=O)Nc3ccc(C(F)(F)F)cc3)ccc2O1 | active |
| C[C@H](CO)N1C[C@H](C)[C@H](CN(C)Cc2ccc3c(c2)OCO3)OCCCC[C@H](C)Oc2ccc(NC(=O)Nc3ccc(F)cc3)cc2C1=O | inactive |
| C[C@@H]1CN([C@@H](C)CO)C(=O)Cc2cc(NC(=O)Cc3cn(C)c4ccccc34)ccc2O[C@H]1CN(C)Cc1ccc(Oc2ccccc2)cc1 | active |
| CCc1ccc(/C=C2\SC(=O)N(CCCCCCNC(=O)c3ccc(Nc4ccc([N+](=O)[O-])c5nonc45)cc3)C2=O)cc1 | inactive |
